Compound activity (PubChem BioAssay)
HT1080 IDH1KD tx = toxicity to HT-1080 IDH1 knockdown cells (counter line) | HT-1080 IDH1 knockdown viability, ATP luminescence, 48 h | Potency, µM (top dose mostly 46.1 µM), for the others: at the top dose activity, negative = toxicity, actives largely listed as cytotoxic | 360,000 compounds, 2% hits | AID 686971;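 further: potency means the concentration at half of the fitted maximal effect; 0% = DMSO wells and -100% = cell-free medium wells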
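HT-1080-IDH1KD cells (IDH1 knocked down), 750/well in RPMI with 5% FBS, treated with compound 48 h at 37 degrees C. Viability by CellTiter-Glo luminescence, normalised to DMSO and no-cell wells; concentration-response curves classed.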
DT40 TDP1 CPT = DT40-hTDP1 cell growth loss with CPT. 420,000 compounds, 12% hits. Potency, µM (highest dose often 46.2 µM), for the others: at the top dose activity change, negative = growth inhibition, actives largely listed as inhibitors. chicken DT40 Tdp1-/-;hTDP1 cells + 20 nM CPT, ATP luminescence, 48 h. AID 686979; further: potency means the concentration at half of the fitted maximal effect; nearly all actives have a fitted effect of over 55% in size
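Chicken DT40 Tdp1-/- cells complemented with human TDP1, 400 cells/well, exposed to compounds plus 20 nM camptothecin for at least 48 h at 37 C; viability read as ATP content by CellTiter-Glo luminescence.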
ELG1 repair inh = ELG1-dependent DNA repair inhibition; HEK293T ELG1-luciferase reporter, luminescence, 16 h; DNA damage induced by 5-fluorouridine; AID 504467; Potency, µM (series often up to 46.1 µM), without a hit: top-dose activity change, negative = inhibition, most hits filed as inhibitors; 330,000 compounds, 2.3% hits; further: potency means the concentration at half of the fitted maximal effect; nearly all actives have a fitted effect of over 55% in size
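Quantitative HTS, concentration-response format. 2,000 cells/well co-treated with 5-fluorouridine and compound, 16 hr in 5% CO2 at 37 °C; ONE-Glo luminescence read after 30 min.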
IL1B secr inh = inflammasome signaling inhibition, IL-1 beta readout | activity change, % at 57.5 µM | THP-1 LPS/ATP IL-1B secretion, AlphaLISA, 16 h; active compounds read low | 360,000 compounds, 4.7% hits; in the data active means activity change below about -50%; inconclusive means mostly about -30% to -49%
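Secreted IL-1B measured by AlphaLISA bead assay after 16 h compound exposure of THP-1 cells; compounds (final up to 57.5 uM) added 1 h before LPS (250 ng/mL) and ATP (1.25 mM) stimulation; lower signal means less secretion.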
DT40 TDP1 no CPT = qHTS for Inhibitors of human tyrosyl-DNA phosphodiesterase 1 (TDP1): qHTS in cells in absence of CPT; DT40 Tdp1-/- hTDP1 cells, no CPT, ATP luminescence, 48 h; Potency, µM (series often up to 46.2 µM), inactives show at the top dose activity change, negative = growth inhibition, usual class: inhibitors; 420,000 compounds, 15% hits; further: potency means the concentration at half of the fitted maximal effect; nearly all actives have a fitted effect of over 55% in size
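Growth of hTDP1-complemented DT40 Tdp1-knockout cells is measured by ATP luminescence after at least 48 hr compound exposure at 37 °C, with DMSO substituting for the 20 nM CPT used in the parallel screen.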
HT1080NT lethal = kills 2HG-producing HT-1080-NT fibrosarcoma cells | AID 686970 | HT-1080-NT fibrosarcoma viability, CellTiter-Glo ATP luminescence, 48 h | Potency, µM (doses to about 46.1 µM), inactives show top-dose activity, negative = less viability, hits mostly cytotoxic | 360,000 compounds, 1.6% hits;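 further: NT is the 2HG producing partner of a matched IDH1 knockdown line; potency means the concentration at half of the fitted maximal effect; 0% = DMSO-treated cells and -100% = media-only wells without cells; nearly all actives have a fitted effect of over 55% in size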
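Viability by CellTiter-Glo luminescence after 48 h compound exposure at 37C of HT-1080-NT cells (750/well, RPMI, 5% FBS). % activity scaled between DMSO wells and medium-only wells, then curve-fitted and categorized by curve class.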
Active calls of the source: *; ? = inconclusive; . = no result shown. Hits are enriched below; roughly 19% of the tested compounds scored in any of these assays. Unless noted, the call rests on the fitted dose curve; in most records, active means well fitted curve in the direction sought with a large enough effect; inconclusive means small, poorly fitted or top-dose-only effect, or another doubt; inactive means no such curve, though single readings can be large; an effect the other way counts as inactive or inconclusive. Unless noted, on the % scale 0 is the no-effect control and ±100 the full control effect.

SMILES	HT1080 IDH1KD tx	DT40 TDP1 CPT	ELG1 repair inh	IL1B secr inh	DT40 TDP1 no CPT	HT1080NT lethal
O=c1[nH]c(=O)n(Cc2ccccc2)c2nc(-c3ccc(C(F)(F)F)cc3)n(CCO)c12	1.0%	?	-17.3%	0.4	?	14.9%
CCOc1ccc(NC(=S)NNC(=O)CC(C)O)cc1 (stereo not drawn)	19.7%	11.5%	-6.9%	-6.5	-11.3%	20.7%
CCCCCCCCOC(=O)C1=C(C)Nc2nnnn2C1c1cccs1 (stereo not drawn)	?	16.4µM*	?	30.1	16.4µM*	?
O=C(CN1C(=O)c2ccccc2S1(=O)=O)NCc1cccs1	13.7%	27.1%	5.5%	17.4	14.4%	0.0%
Cc1cc(C)nc(-n2nc(C)cc2NC(=O)c2cccc(S(=O)(=O)N3CCCCC3)c2)n1	.	.	-13.3%	.	.	.
COc1ccc(CC(=O)Nc2ccc(-c3noc(-c4ccccc4OC)n3)cc2)cc1	?	?	10.6%	-62.5*	?	-24.9%
Cc1cc(C)cc(Oc2coc3cc(OCC(=O)NC4CCCCC4)ccc3c2=O)c1	.	?	.	.	20.6µM*	.
CCCNS(=O)(=O)c1cc(-c2nnc3c4ccccc4c(C)nn23)ccc1OC	.	-9.5%	.	.	-18.6%	.
COc1cc(/C=N\Nc2nncn2N)ccc1OC(C)=O	?	-6.6%	12.8%	3.1	?	?
O=C1C(=Cc2ccc(Br)o2)C(=O)c2ccccc21	9.9%	23.1µM*	17.3%	5.6	?	7.9%
Cn1c(=O)n(C)c2cc(NC(=O)CCl)ccc21	?	10.3µM*	?	-91.0*	11.6µM*	?
O=C(O)c1cc(-c2ccc(Cl)c(Cl)c2)n(-c2ccc(F)cc2)n1	10.9%	8.7%	5.3%	13.3	-3.5%	16.7%
CCc1ccc(N2CC(C(=O)N3CCN(c4ccccn4)CC3)CC2=O)cc1 (stereo not drawn)	-3.8%	?	3.9%	-20.3	?	-3.0%
COc1ccc(CCN(Cc2ccc(C(C)C)cc2)S(=O)(=O)c2ccc(S(=O)(=O)N(C)C)cc2)cc1OC	-10.4%	?	6.9%	6.3	?	-11.8%
CCc1ccc(NS(=O)(=O)c2c(-c3ccccc3)csc2C(=O)OC)cc1	.	?	.	.	23.1µM*	.
CCc1ccc(NC(=O)Cn2cnc3sc(C)c(S(=O)(=O)N4CCC(C)CC4)c3c2=O)cc1	.	-5.8%	.	.	-27.0%	.
COc1ccc(NS(=O)(=O)c2cc(C)ccc2NC(=O)c2cc(C)oc2C)cc1	0.92µM*	0.92µM*	?	55.4	0.581µM*	0.581µM*
OCC1(CCc2ccccc2)CCN(Cc2cc(Cl)ccc2O)CC1	?	4.0%	9.4%	-84.8*	-23.6%	-28.6%
CN1CCN(C(c2cccc(C(F)(F)F)c2)c2nnnn2C(C)(C)C)CC1 (stereo not drawn)	-2.3%	-24.9%	2.3%	-1.0	-0.2%	2.0%
Cc1ccc(-c2nnn(CC(=O)N(Cc3ccco3)C(C(=O)NC(C)(C)C)c3ccc(C)o3)n2)o1 (stereo not drawn)	-9.1%	16.4µM*	-8.3%	-23.0	20.6µM*	0.0%
Cc1ccc(/C=C2\SC(=S)N(CCCC(=O)Nc3cccnc3)C2=O)cc1	8.8%	?	?	?	?	4.7%
CCOC(=O)N1CCC(NC(=O)C2CCN(c3nc(-c4ccc(OC)cc4)no3)CC2)CC1	-3.5%	?	8.0%	10.8	4.11µM*	7.3%
